Source: PubChem
Compounds with a hit are over-represented: about 15% of the library has one in this group of screens.
TDP1 cell CPT: DT40-hTDP1 cell growth loss with CPT | chicken DT40 Tdp1-/-;hTDP1 cells + 20 nM CPT, ATP luminescence, 48 h | Potency, µM (series often up to 46.2 µM), most hits filed as inhibitors | 420,000 tested, 12% active; also: nearly all actives have a fitted effect of over 55% in size
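Chicken DT40 Tdp1-/- cells stably complemented with human TDP1 were seeded at 400 cells/well in medium containing 20 nM camptothecin, exposed to pin-transferred compounds, and grown at 37 °C for at least 48 hr. Viability was read as ATP luminescence.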
VP16 counter: Gal4-VP16 reporter inhibition counter-screen | Drosophila S2 Gal4-VP16 UAS-luciferase, luminescence, 20 h | Potency, µM (top dose mostly 53.6 µM), usual class: inhibitors | 310,000 tested, 3.5% active;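 also: Gal4-VP16 expression switched on by copper sulfate through the metallothionein promoter; nearly all actives have a fitted effect of over 50% in size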
ELG1 DNA repair: inhibitors of ELG1-dependent DNA repair in HEK293T cells | HEK293T ELG1-luciferase reporter, luminescence, 16 h; DNA damage induced by 5-fluorouridine | Potency, µM (top dose mostly 46.1 µM), usual class: inhibitors | 330,000 tested, 2.3% active | AID 504467; also: nearly all actives have a fitted effect of over 55% in size
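5-Fluorouridine DNA damage + compound/DMSO, 2,000 cells/well, 16 h, 37 °C/5% CO2. ONE-Glo, 30 min RT, luminescence. Readout = decrease in reporter signal.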
DT40 TDP1 no CPT: qHTS for Inhibitors of human tyrosyl-DNA phosphodiesterase 1 (TDP1): qHTS in cells in absence of CPT | 420,000 tested, 15% active | DT40 Tdp1-/- hTDP1 cells, no CPT, ATP luminescence, 48 h | Potency, µM (titrated, usually from 46.2 µM), actives largely listed as inhibitors | AID 686978, 2013; also: nearly all actives have a fitted effect of over 55% in size
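Growth of hTDP1-complemented DT40 Tdp1-knockout cells is measured by ATP luminescence after at least 48 hr compound exposure at 37 °C, with DMSO substituting for the 20 nM CPT used in the parallel screen.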
ALOX12 inh: ALOX12 (human) lipoxygenase inhibition; 580,000 tested, 1.1% active; Potency, µM (titrated, usually from 108 µM), actives largely listed as inhibitors; purified 12hLO, xylenol orange hydroperoxide absorbance; P18054
Target sequence (P18054 whole entry, looked up): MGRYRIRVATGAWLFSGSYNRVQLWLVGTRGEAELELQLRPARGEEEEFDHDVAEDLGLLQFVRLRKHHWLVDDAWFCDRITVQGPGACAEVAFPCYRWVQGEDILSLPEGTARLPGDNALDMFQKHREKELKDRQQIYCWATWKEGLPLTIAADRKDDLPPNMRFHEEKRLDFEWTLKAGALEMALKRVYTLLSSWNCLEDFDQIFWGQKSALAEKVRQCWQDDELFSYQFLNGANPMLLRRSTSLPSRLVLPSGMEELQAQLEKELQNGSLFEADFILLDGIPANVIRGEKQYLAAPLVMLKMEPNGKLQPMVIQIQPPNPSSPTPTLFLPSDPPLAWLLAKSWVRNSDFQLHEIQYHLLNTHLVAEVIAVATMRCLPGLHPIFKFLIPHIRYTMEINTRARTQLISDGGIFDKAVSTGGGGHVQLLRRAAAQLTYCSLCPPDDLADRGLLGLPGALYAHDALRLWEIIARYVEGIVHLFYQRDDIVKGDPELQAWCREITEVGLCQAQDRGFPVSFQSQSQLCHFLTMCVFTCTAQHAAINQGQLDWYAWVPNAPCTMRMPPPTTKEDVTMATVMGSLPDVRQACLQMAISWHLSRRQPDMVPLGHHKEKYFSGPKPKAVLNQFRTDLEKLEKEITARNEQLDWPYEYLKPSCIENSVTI
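Hydroperoxide product was detected by ferrous iron/xylenol orange as the 573 to 405 nm absorbance ratio. Arachidonic acid at 40 uM (final) was turned over for 30 min at room temperature by 150 nM human 12hLO, pH 7.0 Hepes buffer, after 15 min compound preincubation.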
RORg inh: ROR gamma (mouse) transcription inhibition | Drosophila S2 Gal4-RORgamma UAS-luciferase reporter, 20 h | Potency, µM (titrated, usually from 53.6 µM), most hits filed as inhibitors | 310,000 tested, 5.4% active | AID 2551; also: nearly all actives have a fitted effect of over 60% in size
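Schneider cells (Drosophila), stable Gal4 DBD–ROR gamma + UAS-luc; 1 hr cmpd preincubation; Cu2+ induction 700 uM final; 20 hr ambient; luminescence.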
Hits are given with their value; - = inactive; ? = inconclusive; . = no result shown; [ ] = dose if it differs, or a comment. Calls follow the shape of the dose curve; as a rule, active = well fitted curve in the direction sought with a large enough effect; inconclusive = small, poorly fitted or top-dose-only effect, or another doubt; inactive = no such curve, though single readings can be large; an effect the other way counts as inactive or inconclusive.

SMILES	TDP1 cell CPT	VP16 counter	ELG1 DNA repair	DT40 TDP1 no CPT	ALOX12 inh	RORg inh
FC(F)(F)c1cccc(NC(=S)N(CCCN2CCCC2)Cc2cccn2Cc2ccc(Cl)cc2)c1	?	?	-	16µM	?	14µM
C(=N\Nc1nn[nH]n1)/c1ccccc1	-	-	-	-	-	-
C/C(=N\Nc1nc(C)cc(-c2ccccc2)n1)c1cccc(N)c1	?	15.8µM	?	20.6µM	-	11.2µM
OCCC1CN(Cc2ccccc2O)CCN1CCCc1ccccc1 (stereo not drawn)	-	-	-	-	-	-
COc1cccc(/C=N/Nc2ccc(C(=O)O)cc2)c1O	?	?	?	21µM	?	0.032µM
CC(NC(=O)CN(C)CC(=O)Nc1ccc(Cl)cc1)c1ccc(F)cc1 (stereo not drawn)	?	.	?	18.4µM	?	.
COc1cc2c(cc1NC(=S)Nc1cccc3ccccc13)oc1ccccc12	-	11µM	-	?	?	10µM
O=c1c2c(nc3c(-c4ccccc4)c[nH]n13)CCCC2	23µM	?	-	23µM	?	10µM
CSc1cccc(NC(=S)N(CCCN2CCCC(C)C2)Cc2cccs2)c1 (stereo not drawn)	?	-[10 µM]	-	?	-	11µM
COc1ccc2c(c1)C(=O)CC(c1ccc(OC)c(OC)c1)O2 (stereo not drawn)	-	-	-	-	-	-[1.91 µM]
O=C(c1cc2c(s1)CN(C1CCCC1)C2)N1CCCCCC1	.	.	.	.	-	.
COC(=O)c1cc(OC)c(OC)cc1NC(=O)Nc1ccccc1OC	-	-	-	-	-	-
Cc1onc(-c2ccccc2)c1-c1nnc(CSc2nnnn2C2CCCC2)o1	.	.	.	.	-	.
Cc1nn(-c2nc3ccccc3s2)c(C)c1Oc1ccccc1O	18µM	?	?	?	.	?
S=C(Nc1cccnc1)Nc1ccccc1Br	-	-	-	-	-	-
C[C@@H](CN1C(=O)C(=O)NC[C@@H]1Cc1ccc(O)cc1)NC(=O)Cc1ccccc1	-	-	-	-	-	-
COc1ccc(C2NC(=S)NC3=C2CCCC3=C2SCCS2)cc1 (stereo not drawn)	2.3µM	?	?	2.9µM	?	10µM
Cc1cccc(-c2noc(-c3cn(CC(=O)NCc4cccs4)c4nc(C)ccc4c3=O)n2)c1	.	.	.	.	-	.
N#CCC(=O)Nc1ccc(C(=O)OCC(=O)c2ccc3c(c2)OCCO3)cc1	?	-	?	18µM	-	-
CCc1c(C)sc(NC(=O)c2noc(C)c2[N+](=O)[O-])c1C#N	-	?	-	?	?	18µM
Cc1noc(NS(=O)(=O)c2ccc(NC(=O)C34CC5CC(C3)CC(n3cnc(Cl)n3)(C5)C4)cc2)c1C	-	?	-	-	-	-
C=Cc1ccc(Cn2nc(-c3ccc(C)c(S(=O)(=O)N(CC)CC)c3)ccc2=O)cc1	16µM	.	.	?	-	.
Fc1ccc(CN2C3=NCCCN3c3ccccc32)cc1	?	-	-	?	-	-
CCOC(=O)c1cccc(NC(=O)/C=C/c2cccc([N+](=O)[O-])c2)c1	?	-	-	?	-	?
O=C(NCCCCc1ccccc1)c1cccc([N+](=O)[O-])c1	18µM	-	-	16µM	-	?
SMILES	TDP1 cell CPT	VP16 counter	ELG1 DNA repair	DT40 TDP1 no CPT	ALOX12 inh	RORg inh
CN(Cc1ccccc1)S(=O)(=O)c1cc2c(cc1Cl)Oc1ccccc1NC2=O	.	.	.	.	-	.
CC1CCCN(Cc2nc3c(c(=O)n(C)c(=O)n3C)n2Cc2c(F)cccc2Cl)C1 (stereo not drawn)	8.2µM	?	-	9.2µM	-	-
Cc1cccc(CSc2nc3ccncc3n2Cc2ccc(C(=O)NCCN(C)C)cc2)c1	.	.	.	.	-	.
N#CC1=C(N)NC(SCC(=O)O)=C(C#N)C12CCCC2	-	-	-	-	?	-[10 µM]
CCC(CC)C(=O)N(C)c1c(C)nc2c(OCc3ccc(OC(F)F)cc3)cccn12	12µM	.	.	12µM	-	.
COc1ccc(NC(=O)Cc2ccc(-c3ccccc3)cc2)cn1	13µM	-	?	12µM	-	-
COc1cc(CCC(=O)N2CCN(c3ccccc3)CC2)cc(OC)c1OC	-	-	-	?	-	-
Cc1cccc(NC(=O)CSc2nnnn2-c2cccnc2)c1	-	-	?	-	-	-
Cc1cc(C)c(NC(=O)CCN2CCN(Cc3ccccc3)CC2)c(C)c1	?	.	.	16µM	-	.
